Laboratory results from the supplement of paper PMC10849652.
Of roughly 7,900 targets only a part is listed; those with a hit were picked by preference. About 0.6% of all pairs of compound and target were hits.

Experiments:
Experiment in all cases: log2 fold change, soluble protein after heating vs DMSO (PISA); higher = thermal stabilisation; K562 cells, 10 uM, 30 min; active = over 0.2 and 3.5 SD of the protein, either way, in both replicates (recomputed)
[1] = compound: CN1CCN(CCOc2cc(OC3CCOCC3)c3c(Nc4c(Cl)ccc5c4OCO5)ncnc3c2)CC1 [saracatinib]
Outline: (§1)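 Soluble protein was defined as the supernatant after 21,000xg for 90 min. It came from K562 cells at 2×10^6 cells/mL given 10 μM compound for 30 min, heated in aliquots for 3 min across 48°C-58°C, pooled, and extracted in PBS with 0.5% NP-40 at 4°C, and was quantified by TMTpro 16plex LC-MS/MS with equalised channel sums. Thermal stability against control samples, from duplicates, is reported as log2 fold change.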

[2] = compound: CN1CCN(c2nc(C3=C(c4c[nH]c5ccccc45)C(=O)NC3=O)c3ccccc3n2)CC1 [sotrastaurin]
Outline: as §1

[3] = compound: CN1CC[C@H](c2c(O)cc(O)c3c(=O)cc(-c4ccccc4Cl)oc23)[C@H](O)C1 [alvocidib]
Outline: as §1

[4] = compound: CN1CCc2c(c3ccccc3n2Cc2ccc(C(=O)NO)cc2)C1 [Tubastatin A]
Outline: as §1

[5] = compound: CNC(=O)C1=CC=CC=C1NC2=NC(=NC=C2Cl)NC3=C(C=C(C=C3)N4CCOCC4)OC
Outline: as §1

[6] = compound: CNC(=O)c1ccc(Nc2ncc(C(F)(F)F)c(NCc3nccnc3N(C)S(C)(=O)=O)n2)cc1 [defactinib]
Outline: as §1

[7] = compound: CNCc1ccc(-c2[nH]c3cc(F)cc4c3c2CCNC4=O)cc1 [rucaparib]
Outline: as §1

[8] = compound: CNc1nc(-c2ccc3c(N)n[nH]c3c2)cc(N2C[C@@H](C(=O)NC3CCCCC3)CC[C@H]2C)n1
Outline: as §1

[9] = compound: COC(=O)N[C@@H](C)CNc1nccc(-c2cn(C(C)C)nc2-c2cc(Cl)cc(NS(C)(=O)=O)c2F)n1 [encorafenib]
Outline: as §1

[10] = compound: COC(=O)[C@H](CCSC)NC(=O)C1=C(C=C(C=C1)NC[C@H](CS)N)C2=CC=CC=C2
Outline: as §1

Measured: log2 fold change

XPO6 (UniProt Q96QU8)
inactive: [1] -0.012 | [2] -0.119 | [3] -0.115 | [4] -0.009 | [5] 0.036 | [6] -0.104 | [7] 0.076 | [8] 0.037 | [9] 0.015 | [10] -0.03

TTC4 (UniProt O95801)
inactive: [1] -0.09 | [2] -0.11 | [3] -0.146 | [4] 0.055 | [5] 0.078 | [6] -0.169 | [7] 0.04 | [8] 0.051 | [9] 0.049 | [10] -0.055

WDR11 (UniProt Q9BZH6)
UniProt Q9BZH6, sequence (Q9BZH6 whole entry, looked up): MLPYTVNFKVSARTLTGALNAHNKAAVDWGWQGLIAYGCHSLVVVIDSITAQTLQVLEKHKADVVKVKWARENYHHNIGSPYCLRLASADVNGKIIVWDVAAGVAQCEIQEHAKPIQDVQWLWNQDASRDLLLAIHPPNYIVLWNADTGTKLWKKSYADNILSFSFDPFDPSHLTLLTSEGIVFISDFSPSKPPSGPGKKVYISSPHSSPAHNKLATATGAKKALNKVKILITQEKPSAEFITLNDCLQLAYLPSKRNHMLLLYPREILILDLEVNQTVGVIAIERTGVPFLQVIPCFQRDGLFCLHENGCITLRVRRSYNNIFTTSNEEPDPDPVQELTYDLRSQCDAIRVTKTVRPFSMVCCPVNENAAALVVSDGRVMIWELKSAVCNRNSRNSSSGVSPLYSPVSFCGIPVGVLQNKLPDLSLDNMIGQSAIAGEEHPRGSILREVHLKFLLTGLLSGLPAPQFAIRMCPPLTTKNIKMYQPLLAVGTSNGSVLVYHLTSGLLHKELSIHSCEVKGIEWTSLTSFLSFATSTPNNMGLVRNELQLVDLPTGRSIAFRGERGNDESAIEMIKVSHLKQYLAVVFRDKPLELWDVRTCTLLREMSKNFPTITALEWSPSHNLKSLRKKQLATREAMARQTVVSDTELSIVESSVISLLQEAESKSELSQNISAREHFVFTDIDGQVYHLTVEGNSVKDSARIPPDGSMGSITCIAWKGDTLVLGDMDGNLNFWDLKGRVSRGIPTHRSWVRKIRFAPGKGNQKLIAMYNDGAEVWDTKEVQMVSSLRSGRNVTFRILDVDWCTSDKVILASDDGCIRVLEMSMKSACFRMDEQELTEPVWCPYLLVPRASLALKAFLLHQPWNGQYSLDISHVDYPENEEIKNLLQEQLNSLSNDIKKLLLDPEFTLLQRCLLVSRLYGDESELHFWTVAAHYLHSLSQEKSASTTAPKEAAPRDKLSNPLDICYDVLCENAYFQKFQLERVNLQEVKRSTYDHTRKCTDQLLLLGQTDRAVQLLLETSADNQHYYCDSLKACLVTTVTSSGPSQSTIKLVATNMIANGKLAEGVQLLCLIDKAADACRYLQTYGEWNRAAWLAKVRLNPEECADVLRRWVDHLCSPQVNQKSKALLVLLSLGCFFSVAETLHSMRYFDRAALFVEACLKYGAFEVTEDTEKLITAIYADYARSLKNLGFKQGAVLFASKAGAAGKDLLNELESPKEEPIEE
active: [7] -0.382
inactive: [1] -0.079 | [2] 0.059 | [3] 0.06 | [4] -0.029 | [5] -0.021 | [6] 0.016 | [8] -0.052 | [9] -0.034 | [10] 0.017

TMEM177 (UniProt Q53S58)
inactive: [1] 0.078 | [2] 0.014 | [3] 0.031 | [4] 0.08 | [5] 0.005 | [6] -0.046 | [7] 0.009 | [8] -0.003 | [9] -0.02 | [10] 0.024

UBA6
inactive: [1] -0.006 | [2] -0.125 | [3] -0.08 | [4] -0.047 | [5] 0.041 | [6] -0.089 | [7] 0.024 | [8] 0.011 | [9] 0.049 | [10] -0.032

VKORC1 (UniProt Q9BQB6)
inactive: [1] 0.002 | [2] -0.086 | [3] 0.073 | [4] -0.052 | [5] 0.105 | [6] -0.038 | [7] -0.059 | [8] 0.026 | [9] 0.057 | [10] -0.023

UBE2Q1 (UniProt Q7Z7E8)
UniProt Q7Z7E8, sequence (Q7Z7E8 whole entry, looked up): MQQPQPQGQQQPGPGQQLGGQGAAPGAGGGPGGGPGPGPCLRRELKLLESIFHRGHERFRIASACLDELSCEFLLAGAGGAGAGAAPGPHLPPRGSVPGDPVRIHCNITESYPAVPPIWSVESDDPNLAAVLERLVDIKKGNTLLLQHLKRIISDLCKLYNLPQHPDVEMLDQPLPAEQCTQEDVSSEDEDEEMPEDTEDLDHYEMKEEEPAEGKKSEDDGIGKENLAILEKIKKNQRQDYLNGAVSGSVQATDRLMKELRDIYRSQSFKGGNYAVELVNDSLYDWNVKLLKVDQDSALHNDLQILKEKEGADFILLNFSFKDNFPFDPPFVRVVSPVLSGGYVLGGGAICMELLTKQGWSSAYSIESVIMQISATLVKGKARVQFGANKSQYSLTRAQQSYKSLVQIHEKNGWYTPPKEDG
inactive: [1] -0.023 | [2] -0.001 | [3] -0.069 | [4] 0.027 | [5] 0.05 | [6] -0.143 | [7] -0.008 | [8] 0.048 | [9] 0.04 | [10] -0.017

VTI1B (UniProt Q9UEU0)
inactive: [1] 0.041 | [2] 0.07 | [3] 0.055 | [4] -0.046 | [5] -0.008 | [6] 0.005 | [7] 0.004 | [8] -0.091 | [9] 0 | [10] 0.046

UBXN10 (UniProt Q96LJ8)
inactive: [1] 0.111 | [2] 0.122 | [3] -0.021 | [4] 0.036 | [5] -0.152 | [6] 0.254 | [7] -0.05 | [8] -0.049 | [9] -0.074 | [10] 0.014

TMEM70 (UniProt Q9BUB7)
inactive: [1] 0.106 | [2] 0.028 | [3] 0.015 | [4] 0.011 | [5] 0.142 | [6] -0.004 | [7] -0.057 | [8] -0.001 | [9] 0.009 | [10] 0

XIAP (UniProt P98170)
inactive: [1] -0.149 | [2] -0.119 | [3] -0.108 | [4] 0.002 | [5] -0.033 | [6] -0.12 | [7] 0.107 | [8] -0.075 | [9] 0.081 | [10] 0.033

U2AF1 isoform 2 (UniProt Q01081)
inactive: [1] -0.027 | [2] -0.062 | [3] -0.064 | [4] 0.042 | [5] -0.104 | [6] -0.086 | [7] 0.045 | [8] -0.009 | [9] 0.041 | [10] -0.075

VPS16 (UniProt Q9H269)
inactive: [1] 0.026 | [2] -0.171 | [3] -0.028 | [4] -0.001 | [5] -0.071 | [6] -0.042 | [7] -0.049 | [8] -0.054 | [9] 0.196 | [10] -0.022

TTC38 (UniProt Q5R3I4)
UniProt Q5R3I4, sequence (Q5R3I4 whole entry, looked up): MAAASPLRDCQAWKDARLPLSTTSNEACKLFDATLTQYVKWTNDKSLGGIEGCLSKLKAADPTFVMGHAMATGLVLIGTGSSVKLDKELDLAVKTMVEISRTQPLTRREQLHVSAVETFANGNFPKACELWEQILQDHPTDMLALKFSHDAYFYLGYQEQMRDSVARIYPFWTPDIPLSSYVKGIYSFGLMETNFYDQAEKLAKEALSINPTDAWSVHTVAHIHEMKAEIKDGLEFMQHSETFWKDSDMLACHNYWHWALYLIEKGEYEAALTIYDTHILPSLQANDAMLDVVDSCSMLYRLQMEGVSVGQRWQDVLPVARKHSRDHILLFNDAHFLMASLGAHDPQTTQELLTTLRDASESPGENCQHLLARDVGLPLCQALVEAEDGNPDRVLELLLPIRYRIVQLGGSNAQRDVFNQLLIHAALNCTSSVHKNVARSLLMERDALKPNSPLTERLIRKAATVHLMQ
active: [4] 0.578
inactive: [1] -0.045 | [2] 0.086 | [3] -0.132 | [5] -0.062 | [6] -0.262 | [7] 0.435 | [8] 0.293 | [9] -0.02 | [10] -0.011

WDR62 isoform 4 (UniProt O43379)
UniProt O43379, sequence (O43379 whole entry, looked up): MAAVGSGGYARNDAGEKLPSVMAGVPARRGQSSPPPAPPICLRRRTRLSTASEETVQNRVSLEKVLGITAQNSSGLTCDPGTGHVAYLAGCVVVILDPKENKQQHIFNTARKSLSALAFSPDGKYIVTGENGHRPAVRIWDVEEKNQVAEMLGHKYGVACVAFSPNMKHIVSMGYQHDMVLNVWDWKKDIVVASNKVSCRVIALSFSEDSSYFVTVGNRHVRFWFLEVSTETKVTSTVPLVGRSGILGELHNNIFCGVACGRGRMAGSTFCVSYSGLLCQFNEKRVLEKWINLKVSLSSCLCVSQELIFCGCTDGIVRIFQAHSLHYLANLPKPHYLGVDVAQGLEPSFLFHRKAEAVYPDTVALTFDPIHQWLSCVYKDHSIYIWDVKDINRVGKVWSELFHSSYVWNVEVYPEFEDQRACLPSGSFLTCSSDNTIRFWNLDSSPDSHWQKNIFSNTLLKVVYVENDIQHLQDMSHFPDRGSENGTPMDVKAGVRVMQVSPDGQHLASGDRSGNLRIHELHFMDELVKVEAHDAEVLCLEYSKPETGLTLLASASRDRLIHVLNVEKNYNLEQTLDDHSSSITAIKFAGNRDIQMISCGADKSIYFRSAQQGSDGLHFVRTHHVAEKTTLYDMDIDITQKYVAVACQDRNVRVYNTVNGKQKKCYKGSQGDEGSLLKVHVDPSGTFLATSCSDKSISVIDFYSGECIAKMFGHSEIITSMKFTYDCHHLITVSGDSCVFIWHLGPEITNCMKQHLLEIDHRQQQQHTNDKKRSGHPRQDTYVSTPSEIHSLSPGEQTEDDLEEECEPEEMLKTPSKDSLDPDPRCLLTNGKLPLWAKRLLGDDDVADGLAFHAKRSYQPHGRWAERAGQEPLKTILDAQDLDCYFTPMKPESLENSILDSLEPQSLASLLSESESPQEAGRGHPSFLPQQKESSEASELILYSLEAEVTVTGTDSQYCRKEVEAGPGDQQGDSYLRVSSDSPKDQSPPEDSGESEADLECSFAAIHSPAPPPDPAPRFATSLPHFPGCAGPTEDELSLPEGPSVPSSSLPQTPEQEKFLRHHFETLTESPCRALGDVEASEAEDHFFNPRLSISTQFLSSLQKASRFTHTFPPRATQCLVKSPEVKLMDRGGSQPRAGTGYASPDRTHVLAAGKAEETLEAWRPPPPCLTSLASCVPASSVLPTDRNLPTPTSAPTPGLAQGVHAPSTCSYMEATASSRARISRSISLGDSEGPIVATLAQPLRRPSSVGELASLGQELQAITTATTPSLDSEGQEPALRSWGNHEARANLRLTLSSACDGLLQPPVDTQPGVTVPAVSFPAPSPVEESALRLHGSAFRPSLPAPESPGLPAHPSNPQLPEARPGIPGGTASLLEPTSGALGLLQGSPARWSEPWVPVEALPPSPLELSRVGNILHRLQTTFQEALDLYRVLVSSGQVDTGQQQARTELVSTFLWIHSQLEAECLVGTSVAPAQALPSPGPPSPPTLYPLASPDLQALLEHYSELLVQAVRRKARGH
inactive: [1] -0.025 | [2] 0.037 | [3] -0.074 | [4] 0.027 | [5] -0.165 | [6] -0.06 | [7] -0.035 | [8] 0.017 | [9] 0.015 | [10] 0.014

TSG101 (UniProt Q99816)
inactive: [1] -0.008 | [2] -0.047 | [3] -0.076 | [4] 0 | [5] 0.011 | [6] -0.12 | [7] -0.006 | [8] -0.044 | [9] -0.007 | [10] -0.032

TPR (UniProt P12270)
inactive: [1] 0.152 | [2] -0.147 | [3] -0.012 | [4] -0.035 | [5] 0.239 | [6] 0.005 | [7] -0.043 | [8] -0.112 | [9] -0.047 | [10] 0.023

TMEM161A (UniProt Q9NX61)
UniProt Q9NX61, sequence (Q9NX61 whole entry, looked up): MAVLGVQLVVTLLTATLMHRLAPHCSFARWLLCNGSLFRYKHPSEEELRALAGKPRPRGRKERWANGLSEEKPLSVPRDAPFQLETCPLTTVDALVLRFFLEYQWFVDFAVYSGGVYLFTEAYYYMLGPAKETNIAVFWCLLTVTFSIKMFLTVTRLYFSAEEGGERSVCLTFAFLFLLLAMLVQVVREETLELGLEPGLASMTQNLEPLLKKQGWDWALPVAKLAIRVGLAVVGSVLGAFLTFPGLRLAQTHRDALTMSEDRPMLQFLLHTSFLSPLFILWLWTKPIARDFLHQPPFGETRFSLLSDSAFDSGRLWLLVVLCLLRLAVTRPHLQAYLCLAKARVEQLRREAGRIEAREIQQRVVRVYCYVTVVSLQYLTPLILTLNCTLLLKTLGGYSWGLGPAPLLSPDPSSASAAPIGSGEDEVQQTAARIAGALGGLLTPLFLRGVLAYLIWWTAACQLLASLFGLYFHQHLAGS
inactive: [1] 0.011 | [2] 0.027 | [3] -0.027 | [4] 0.039 | [5] -0.108 | [6] 0.03 | [7] -0.106 | [8] -0.029 | [9] 0.106 | [10] 0.058

UBAP2L isoform 5 (UniProt Q14157)
inactive: [1] 0.017 | [2] 0.013 | [3] 0.038 | [4] -0.006 | [5] -0.096 | [6] 0.009 | [7] 0.018 | [8] -0.006 | [9] -0.018 | [10] 0.015

XPOT (UniProt O43592)
inactive: [1] 0.017 | [2] -0.102 | [3] -0.023 | [4] 0.026 | [5] 0.076 | [6] -0.022 | [7] 0.005 | [8] -0.116 | [9] 0.076 | [10] -0.044

TOM1 isoform 2 (UniProt O60784)
inactive: [1] 0.033 | [2] -0.132 | [3] 0.001 | [4] 0.132 | [5] -0.025 | [6] -0.087 | [7] -0.024 | [8] -0.043 | [9] 0.009 | [10] 0.089

TRIM44 (UniProt Q96DX7)
inactive: [1] 0.035 | [2] -0.076 | [3] -0.008 | [4] 0.116 | [5] -0.01 | [6] -0.053 | [7] -0.092 | [8] -0.026 | [9] 0.032 | [10] 0.025

TMEM8A (UniProt Q9HCN3)
inactive: [1] 0.059 | [2] -0.099 | [3] -0.009 | [4] 0.108 | [5] -0.042 | [6] -0.039 | [7] 0.004 | [8] 0.02 | [9] 0.037 | [10] -0.191

VPS50 (UniProt Q96JG6)
UniProt Q96JG6, sequence (Q96JG6 whole entry, looked up): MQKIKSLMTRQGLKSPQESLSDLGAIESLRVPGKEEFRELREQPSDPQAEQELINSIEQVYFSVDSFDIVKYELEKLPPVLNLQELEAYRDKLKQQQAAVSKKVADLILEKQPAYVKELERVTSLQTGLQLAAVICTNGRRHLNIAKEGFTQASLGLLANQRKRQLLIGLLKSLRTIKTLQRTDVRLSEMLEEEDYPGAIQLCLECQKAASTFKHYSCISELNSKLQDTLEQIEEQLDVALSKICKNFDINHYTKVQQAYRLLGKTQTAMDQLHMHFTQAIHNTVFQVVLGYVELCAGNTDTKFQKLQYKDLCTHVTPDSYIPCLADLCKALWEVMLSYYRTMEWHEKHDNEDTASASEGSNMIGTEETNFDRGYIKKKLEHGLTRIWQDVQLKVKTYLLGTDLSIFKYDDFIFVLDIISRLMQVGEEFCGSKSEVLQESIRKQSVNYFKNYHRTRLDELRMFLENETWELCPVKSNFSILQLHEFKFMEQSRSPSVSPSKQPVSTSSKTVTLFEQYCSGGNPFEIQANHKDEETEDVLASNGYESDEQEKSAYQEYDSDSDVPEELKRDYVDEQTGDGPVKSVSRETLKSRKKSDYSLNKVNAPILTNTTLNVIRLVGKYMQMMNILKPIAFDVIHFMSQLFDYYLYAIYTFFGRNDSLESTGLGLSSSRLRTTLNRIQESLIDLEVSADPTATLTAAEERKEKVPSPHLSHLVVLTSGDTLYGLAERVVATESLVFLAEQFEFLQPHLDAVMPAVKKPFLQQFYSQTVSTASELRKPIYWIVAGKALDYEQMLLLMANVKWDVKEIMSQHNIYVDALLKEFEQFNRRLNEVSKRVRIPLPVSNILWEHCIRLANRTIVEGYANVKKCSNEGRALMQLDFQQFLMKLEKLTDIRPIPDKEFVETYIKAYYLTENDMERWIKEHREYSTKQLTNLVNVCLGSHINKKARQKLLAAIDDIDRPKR
inactive: [1] -0.108 | [2] -0.089 | [3] -0.07 | [4] 0.036 | [5] 0.04 | [6] -0.11 | [7] 0.033 | [8] -0.012 | [9] 0.1 | [10] -0.022

TMEM120A (UniProt Q9BXJ8)
active: [7] -0.559
inactive: [1] 0.036 | [2] -0.098 | [3] -0.084 | [4] 0.069 | [5] -0.013 | [6] -0.104 | [8] -0.036 | [9] 0.184 | [10] -0.047

VPS51 (UniProt Q9UID3)
inactive: [1] -0.029 | [2] -0.097 | [3] -0.113 | [4] 0.029 | [5] -0.011 | [6] -0.056 | [7] 0.041 | [8] -0.034 | [9] 0.046 | [10] 0.002

TNPO2 (UniProt O14787)
inactive: [1] 0.066 | [2] -0.055 | [3] -0.188 | [4] 0.03 | [5] 0.013 | [6] -0.188 | [7] -0.051 | [8] 0.054 | [9] 0.133 | [10] -0.079

TNFRSF10A (UniProt O00220)
inactive: [1] -0.038 | [2] -0.012 | [3] 0.02 | [4] 0.04 | [5] -0.052 | [6] 0.039 | [7] 0.017 | [8] 0.02 | [9] 0.031 | [10] 0.056

UQCR10 (UniProt Q9UDW1)
inactive: [1] 0.001 | [2] 0.121 | [3] -0.024 | [4] -0.103 | [5] 0.018 | [6] 0.039 | [7] -0.063 | [8] 0.018 | [9] 0.001 | [10] -0.031

TRIP10 (UniProt Q15642)
inactive: [1] 0.036 | [2] -0.014 | [3] -0.011 | [4] 0 | [5] 0.027 | [6] -0.029 | [7] 0.006 | [8] 0.046 | [9] 0.038 | [10] -0.005
